STK33 kin inh: human STK33 kinase inhibition. ADP-Glo luminescence, MBP substrate. AID 2322. Q9BYT3. 27,000 tested, 0.44% active. inhibition, % at 12.5 µM; in the data active = inhibition above about 20%; inconclusive = no clear call, values can overlap the other calls
Target sequence (Q9BYT3 whole entry, looked up): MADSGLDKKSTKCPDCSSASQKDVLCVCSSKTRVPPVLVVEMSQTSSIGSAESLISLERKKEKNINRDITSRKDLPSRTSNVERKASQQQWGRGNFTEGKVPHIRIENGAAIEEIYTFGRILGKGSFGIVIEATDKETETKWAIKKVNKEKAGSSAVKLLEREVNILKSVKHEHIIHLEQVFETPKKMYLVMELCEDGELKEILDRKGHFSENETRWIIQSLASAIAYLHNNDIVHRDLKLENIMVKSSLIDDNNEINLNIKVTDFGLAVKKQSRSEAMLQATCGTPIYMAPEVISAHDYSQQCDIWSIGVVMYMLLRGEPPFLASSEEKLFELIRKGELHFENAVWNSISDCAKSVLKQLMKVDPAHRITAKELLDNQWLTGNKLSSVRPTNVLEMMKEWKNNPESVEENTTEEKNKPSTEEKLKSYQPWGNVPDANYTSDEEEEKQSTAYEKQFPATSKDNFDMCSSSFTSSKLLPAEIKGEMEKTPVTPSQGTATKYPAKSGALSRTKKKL
p53 PUMA act: restores mutant p53 pathway signaling in SW480 cells | activation, % at 9.98 µM | 28,000 tested, 1.5% active | SW480 PUMA-promoter luciferase, p53 mutant reactivation; in the data active = activation above about 52%; inconclusive = no clear call, values can overlap the other calls
ID4 SMM: binders of human ID4 protein; small molecule microarray, Flag-ID4 binding, fluorescence F/B; calls only; 31,000 tested, 1.2% active; AID 624137; call rule not given here;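 note: a binder raises fluorescence above local background on the spot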
Numbers stand for hits; i = inactive; ? = inconclusive; nt = no result shown; + = active, no number. A selection: hits, their analogues and other compounds. The true share with any hit is near 2%.

SMILES	STK33 kin inh	p53 PUMA act	ID4 SMM
COc1ccccc1OCC(=O)Nc1cc(-c2nc3ccccc3[nH]2)ccc1C	i	i	+
Cc1ccc(S(=O)(=O)NCCCO)cc1C(=O)O	i	i	+
CCc1ccc(Nc2nc3ccccc3nc2NS(=O)(=O)c2ccc(NC(C)=O)cc2)cc1	i	?	i
O=C(c1cc2cc(Br)ccc2oc1=O)N1CCN(CCN2C(=O)c3cccc4cccc(c34)C2=O)CC1	i	65	i
CC(=O)NCCNC(=O)c1cc2ccccc2oc1=O	i	i	i
Cc1cccc(C)c1OCC(=O)Nc1ccc([N+](=O)[O-])cc1O	i	i	i
Cc1ccc(S(=O)(=O)N(CCC#N)CCC#N)cc1	i	i	i
O=C(COc1ccccc1)NC(=S)Nc1cccc(NC(=O)c2ccccc2Cl)c1	i	i	i
C=CCNc1sc(C)nc1C(N)=O	i	nt	nt
CCn1c2ccccc2c2cc(NC(=O)CN3C(=O)c4ccccc4C3=O)ccc21	i	i	i
C=C[C@](C)(CC[C@@]1(C)[C@H](C)C[C@H](O[C@@H]2O[C@@H](C)[C@H](O[C@@H]3O[C@H](COC(C)=O)[C@@H](O)[C@H](O)[C@H]3O)[C@@H](O)[C@H]2O)[C@@]2(C)C(C)=CCC[C@H]12)O[C@@H]1O[C@H](C)[C@H](O[C@@H]2O[C@@H](C)[C@H](O)[C@@H](O)[C@H]2O)[C@H](O)[C@H]1O	nt	i	nt
CC(=O)n1nc(-c2ccc(Cl)cc2)nc1NCc1ccco1	i	148	i
COc1cc2c(cc1NC(=O)COc1ccc([N+](=O)[O-])cc1)oc1ccccc12	i	i	i
CCOC(=O)c1ccc(COc2ccc(-c3cnc4ccccc4n3)cc2)o1	i	130	i
CN1CCN(Cc2nc(N)nc(Nc3ccccc3)n2)CC1	i	i	i
C[C@@H]1CN([C@@H](C)CO)C(=O)CCCn2nncc2CO[C@@H]1CN(C)C(=O)Nc1ccccc1F	i	i	i
COc1ccc(S(=O)(=O)N(C)CC(=O)Nc2ccc(C(N)=O)cc2)cc1C	i	i	i
Cn1c(=O)c2[nH]c(NCCN3CCOCC3)nc2n(C)c1=O	i	i	+
C[C@@H]1CN([C@@H](C)CO)C(=O)c2cc(NC(=O)c3ccncc3)ccc2O[C@@H](C)CCCCO[C@H]1CN(C)C(=O)Nc1cccc2ccccc12	nt	i	i
COc1ccc2c(c1)c(=O)oc1c(C)c(OCC(=O)NCC3CCCO3)ccc12 (configuration not stated)	i	52	i
CS(=O)(=O)N1N=C(c2cccc(NS(=O)(=O)c3ccccc3)c2)CC1c1ccco1 (configuration not stated)	i	i	i
CCCCN(C)S(=O)(=O)c1cc(-c2nnc3c4ccccc4c(C)nn23)ccc1OC	i	i	i
O=C(/C=C/c1ccc(O)cc1)OC[C@H]1O[C@@H](Oc2cc(O)c3c(c2)OC(c2ccc(O)cc2)CC3=O)[C@H](O)[C@@H](OC(=O)/C=C/c2ccc(O)cc2)[C@@H]1O (some centres not stated)	i	nt	i
CC(C)C[C@@H]1NC(=O)[C@@H]2C[C@H](C(=O)NCc3ccc(F)cc3)[C@H](c3cccc(OCCO)c3)N2C1=O	i	nt	i
Cc1cc(OCC(=O)Nc2ccccc2C(N)=O)c(C)cc1Br	i	i	i
SMILES	STK33 kin inh	p53 PUMA act	ID4 SMM
O=C(NCc1cccnc1)c1cccc(NC(=O)c2ccco2)c1	i	i	+
COc1ccccc1C1=NOC(Cn2c(NCc3ccccc3)nc3c2c(=O)n(C)c(=O)n3C)C1 (configuration not stated)	i	i	+
Cc1cc2ccccc2n2c(SCC(=O)NCc3ccco3)nnc12	i	i	i
O=c1c(O)c(-c2ccccc2)oc2cc(O)ccc12	32	i	i
COC(=O)c1ccc(NC(=O)CN2CCC(C(N)=O)(N3CCCCC3)CC2)cc1	i	i	i
O=C1O[C@@H](c2ccccc2)[C@@H](c2ccccc2)N2[C@@H](c3ccccc3OCCO)[C@]3(C(=O)Nc4ccc(C#CCCO)cc43)[C@@H](C(=O)N3CCN(c4ncccn4)CC3)[C@H]12	i	nt	i
Cc1ccc(S(=O)(=O)NC(C)C(=O)Nc2cc([N+](=O)[O-])ccc2C)cc1 (configuration not stated)	i	i	i
COc1c(Cc2ccccc2O)c(O)c(Cc2ccccc2O)c(O)c1C(=O)CCc1ccccc1	i	nt	nt
CNc1nc(Oc2ccc(=O)[nH]n2)nc(N2CCOCC2)n1	i	i	i
Cc1ccc2nc(SCc3nc4ccccc4n3C)[nH]c2c1	i	62	i
COc1ccc(NC(=O)CSc2ccccn2)c([N+](=O)[O-])c1	i	62	i
CCc1nc(N)nc(N)c1-c1ccc(Cl)cc1	i	nt	nt
Cc1ccc([N+](=O)[O-])cc1S(=O)(=O)NCc1cccnc1	i	i	i
COc1ccc(NC(=O)c2ccc(OC(=O)CCN3C(=O)c4ccccc4C3=O)cc2)cc1	i	i	i
CCC(SC1=NCCS1)C(=O)Nc1ccc(-c2nc3ccc(C)cc3s2)cc1 (configuration not stated)	i	?	i
CN(C)CCC(C)(O)Cc1ccccc1 (configuration not stated)	nt	i	i
C[C@@H]1CCCCO[C@H](CN(C)C(=O)Cc2ccccc2)[C@H](C)CN([C@@H](C)CO)C(=O)c2cc(NC(=O)c3ccncc3)ccc2O1	nt	i	i
COc1ccc(OC(C)C(=O)NCC2CCCO2)cc1 (configuration not stated)	i	i	i
COc1ccc(OCC(=O)Nc2ccc(C)cc2[N+](=O)[O-])cc1	i	136	i
C=CCN1Cc2ccccc2[C@H]2OC(c3ccc(OCCCO)cc3)=N[C@@]2(Cc2ccccc2)C1=O	i	nt	i
CCc1c(C)sc(NC(=O)c2cc(-c3cccnc3)nc3ccc(Cl)cc23)c1C(=O)N1CCOCC1	i	i	i
Cc1nn(C)c(C)c1/C=C/C(=O)C(C)(C)C	nt	i	i
C[C@@H]1CN([C@@H](C)CO)C(=O)CCCn2nncc2CO[C@H]1CN(C)C(=O)Nc1ccccc1F	i	i	+
Cc1ccc(-c2cc(C(=O)Nc3cc(C)nn3-c3ccccc3)no2)cc1	i	i	i
CCn1c(SCC(=O)Nc2ccc(C(=O)O)cc2)nnc1-c1ccc(C)cc1	i	i	i
SMILES	STK33 kin inh	p53 PUMA act	ID4 SMM
COc1ccccc1NC(=O)N(C)C[C@H]1OCc2cnnn2CCCC(=O)N([C@@H](C)CO)C[C@H]1C	i	i	i
COc1ccc(-n2nc3cc(C)c(NC(=O)COc4ccc(Cl)cc4Cl)cc3n2)cc1	i	i	i
COc1ccc(OCC(=O)Nc2cc(OC)c(Cl)cc2OC)cc1	i	82	i
Cc1ccc(NC(=O)COc2ccc(CO)cc2Cl)cc1	i	i	i
O=C(Nc1cccc(NC(=O)c2ncn[nH]2)c1)c1cccc(Cl)c1	32	i	i
CN(C)[C@@H]1C(=O)C(C(N)=O)C(=O)[C@@]2(O)C(=O)C3C(=O)c4c(O)ccc(Cl)c4[C@@H](O)[C@H]3C[C@@H]12 (some centres not stated)	i	nt	nt
NC(=O)c1c(NC(=O)CSc2ncn[nH]2)sc2c1CCC2	i	i	+
CC(C)NC(=O)N(C)C[C@@H]1OCCCC[C@@H](C)Oc2ccc(NC(=O)Nc3ccc(C(F)(F)F)cc3)cc2C(=O)N([C@@H](C)CO)C[C@@H]1C	nt	i	+
C=CCn1c(NCc2cc(C)ccc2O)nc2ccccc21	i	nt	nt
Cc1cc2ncc(-c3ccn(S(=O)(=O)c4ccc(Cl)cc4)c3)nc2cc1C	nt	i	i
CC(C)(C)NS(=O)(=O)c1ccc(NC(=O)CSc2nc3ccccc3[nH]2)cc1	i	i	i
Cc1nc(SCC(=O)Nc2sc3c(c2C#N)CCCC3)nc2c1CCCC2	i	i	i
CCC(Sc1nc(C)cc(C)n1)C(=O)Nc1ccc(-c2nc3ccc(C)cc3s2)cc1 (configuration not stated)	i	85	i
Cc1ccc(N(C(C)C(=O)Nc2ccc(Oc3ccccc3)cc2)S(C)(=O)=O)cc1 (configuration not stated)	i	i	i
CCc1ccc(OCC(=O)Nc2ccccc2C(N)=O)c(Br)c1	i	71	i
